Assay outcomes: PubChem, National Center for Advancing Translational Sciences (NCATS)
The list is not random: actives were taken first. Their share in the collection is about 7.5%.
SMN2 splice up: increases expression of the SMN2 splice variant. actives 2.8% (n = 210,000). HEK293 SMN2-luciferase splicing reporter, luminescence, 30-36 h. AID 1458. Potency, µM (highest dose often 46.1 µM), without a hit: top-dose activity change, positive = activation, usual class: activators; note: % of control where 0% means no effect; nearly all actives have a fitted effect of over 55% in size
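HEK293 cells carry an SMN2 minigene-luciferase reporter in which exon 7 inclusion puts luciferase in frame. Cells were seeded at 2000 cells/well, attached for 10-12 hours, then exposed to compounds for 30-36 hours at 37C before ONE-Glo luminescence.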
Luc counter: counter-screen: inhibitors of Kinase-Glo firefly luciferase | Q27757 | Kinase-Glo luciferase, ATP luminescence, 8 min | Potency, µM (series often up to 38.3 µM), without a hit: top-dose activity change, negative = inhibition, actives largely listed as inhibitors | actives 0.28% (n = 200,000) | AID 1379; note: % is set by controls: 0 for no effect and ±100 for the full control effect; nearly all actives have a fitted effect of over 60% in size
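Light output from Kinase-Glo luciferase with luciferin and 10 uM ATP in 50 mM imidazole pH 7.2, KCl, MgCl2, Tween 20, BSA; compound pin-delivered, 8-min ambient incubation, then luminescence read.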
Rab9 prom act: activators of Rab9 promoter | Potency, µM (highest dose often 9.22 µM), without a hit: at the top dose activation, negative = inhibition, hits mostly activators | actives 2.8% (n = 320,000) | Huh7 Rab9 promoter-luciferase reporter, luminescence, 24 h; note: % of control where 0% means no effect; nearly all actives have a fitted effect of over 60% in size
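Cells were plated at 1500 per well in reduced-serum medium with 10% FBS and left 2 h. Compound in DMSO was then added for 24 h at 37 °C. Reporter signal was read by luminescence after 10 min with luciferase detection reagent.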
NPC1 prom act: activates the NPC1 promoter; Huh7 NPC1 promoter luciferase reporter, 24 h; Potency, µM (highest dose often 9.22 µM), for inactives: at the highest dose activation, usual class: activators; actives 2.4% (n = 320,000); AID 485313; note: % of control where 0% means no effect; nearly all actives have a fitted effect of over 60% in size
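Luminescence read-out of NPC1 promoter-driven luciferase in stably transfected Huh7 cells; compounds delivered in DMSO and left 24 h at 37C, 5% CO2, qHTS titration format.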
FLuc modulator: inhibits or activates purified firefly luciferase, miR-21 counter-screen; P08659; purified FLuc, Km substrates, luminescence inhibition; Potency, µM (highest dose often 57.5 µM), for inactives: at the highest dose activity change, negative = inhibition, usual class: inhibitors; actives 6.9% (n = 360,000); AID 588342;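 note: plate controls were vehicle for no effect and reference inhibitor for full effect; nearly all actives have a fitted effect of over 55% in size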
Target sequence (P08659 whole entry, looked up): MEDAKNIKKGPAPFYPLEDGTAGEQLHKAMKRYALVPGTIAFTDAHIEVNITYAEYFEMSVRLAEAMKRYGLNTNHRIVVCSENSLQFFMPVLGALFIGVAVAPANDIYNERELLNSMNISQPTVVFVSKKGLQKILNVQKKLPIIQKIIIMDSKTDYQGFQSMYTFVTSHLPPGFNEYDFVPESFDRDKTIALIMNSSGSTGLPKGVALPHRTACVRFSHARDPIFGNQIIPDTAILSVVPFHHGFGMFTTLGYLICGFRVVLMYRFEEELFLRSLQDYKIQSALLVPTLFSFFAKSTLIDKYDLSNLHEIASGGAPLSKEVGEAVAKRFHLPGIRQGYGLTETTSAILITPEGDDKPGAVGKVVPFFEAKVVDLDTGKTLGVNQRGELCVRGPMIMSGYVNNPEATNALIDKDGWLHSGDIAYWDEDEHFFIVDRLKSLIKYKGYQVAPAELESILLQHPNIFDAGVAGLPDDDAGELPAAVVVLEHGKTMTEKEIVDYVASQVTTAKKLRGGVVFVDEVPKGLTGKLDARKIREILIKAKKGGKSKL
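Purified P. pyralis luciferase (10nM final) with 10uM D-luciferin and 10uM ATP (Km levels) in 50mM Tris acetate pH 7.5, 10mM Mg acetate, 0.01% Tween-20, 0.05% BSA; qHTS 6-point titration, ~60 µM downward; luminescence read.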
ELG1 genotoxic: induces genotoxicity in HEK293T cells with luciferase-tagged ELG1; HEK293T ELG1-luciferase reporter, luminescence, 16 h; Potency, µM (highest dose often 46 µM), inactives show at the top dose activity change, positive = activation, most hits filed as activators; actives 1.3% (n = 330,000); AID 504466; note: % of control where 0% means no effect; nearly all actives have a fitted effect of over 60% in size
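Cells (2,000/well) expressing the ELG1-luciferase fusion are dosed by pin tool and kept 16 hr at 37 °C, 5% CO2. Signal comes from ONE-Glo luciferase reagent after 30 min at room temperature.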
The depositor's hits bear a star; ? = inconclusive; / = not tested or not shown; [ ] = remark or other dose. Calls come from the whole dose curve; as a rule, active = well fitted curve in the direction sought with a large enough effect; inconclusive = small, poorly fitted or top-dose-only effect, or another doubt; inactive = no such curve, though single readings can be large; an effect the other way counts as inactive or inconclusive. Potency is the fitted concentration of half-maximal effect.

SMILES | SMN2 splice up | Luc counter | Rab9 prom act | NPC1 prom act | FLuc modulator | ELG1 genotoxic
COc1ccc(Cn2c(CCC(=O)Nc3ccc(OC)c(Cl)c3)nc3cccnc32)cc1 | -7% | / | / | / | 0% | /
Cc1ccc2oc(=O)c(/C=C(\O)C(C)(C)C)nc2c1 | 11% | 1% | 13% | -2% | -10% | 0%
Cc1[nH]n(C(N)=S)c(=O)c1N=Nc1ccc(Br)cc1 | / | / | 2.8µM* | 3.5µM* | 2.4µM* | ?
Cc1cc(C(=O)COC(=O)c2ccc(Cl)c(S(N)(=O)=O)c2)c(C)n1CC1CCCO1 (stereo not given) | / | / | 0.71µM* | 0.79µM* | 1.5µM* | ?
CCc1ccc(C(=O)COC(=O)CNC(=O)CNS(=O)(=O)c2ccccc2)cc1 | / | / | 3% | 1% | 19µM* | 1%
Cc1ccc(/C=N/NC(=O)c2ccco2)s1 | ? | -12% | 3.2µM* | 3.2µM* | 15µM* | ?
O=CN(/C=C1\Sc2ccccc2C1=O)Cc1ccccc1 | -4% | -4% | 18% | 10% | 11µM* | ?
CNC(=O)[C@H]1O[C@@H](n2cnc3c(N)ncnc32)[C@H](O)[C@@H]1O | 3% | / | / | / | / | /
CC1CCCCN1Cc1c(O)ccc2c(=O)c(-c3nc4ccccc4s3)coc12 (stereo not given) | / | / | 21% | 24% | 21µM* | 0%
O=C(Nc1cccnc1)c1cc(-c2ccc(Cl)c(Cl)c2)on1 | / | / | -2% | -3% | ? | 23%
COc1ccc(CNC(=O)c2ccc(SC)cc2OC)cc1 | 8% | 3% | 2% | 0% | -3% | 2%
CC(=O)Nc1cccc(-c2nc3ccc(NC(C)=O)cc3[nH]2)c1 | -16% | -21% | -4% | 4% | 15µM* | 1%
Cc1ccc(N(Cc2ccccc2)C(=O)c2cc(S(=O)(=O)N3CCOCC3)ccc2F)cc1 | / | / | 1% | -2% | 19µM* | 0%
CC(C)Oc1ccc(CNS(=O)(=O)c2cnc(N)nc2)cc1 | / | / | / | / | -4% | /
CC(=O)N1CCN(C(=S)c2ccc(-c3ccc(Cl)cc3)o2)CC1 | / | / | -1% | 0% | ? | 0%
Clc1ccc(-c2ccc(C=Nc3ccc(N4CCOCC4)cc3)o2)cc1 | -33% | -4% | 1% | 2% | 4.8µM* | 0%
CCc1c(C)nc2ncnn2c1Nc1ccc(C(C)=O)cc1 | 16% | 3% | 13% | 27% | 27µM* | 18µM*
Brc1csc(/C=N/Nc2nc3ccccc3s2)c1 | 2.8µM* | -4% | 3.2µM* | 5µM* | 1.2µM* | ?
CC(=O)c1c(Nc2ccc3c(c2)OCCO3)oc(C)cc1=O | -6% | -3% | -18% | -1% | 27µM* | ?
Cc1ccc(C)c(N2CCN(C(=O)c3cn(CC(C)C)c(=O)c4c3c3ccccc3n4C)CC2)c1 | -4% | / | / | / | -8% | /
CCCNC(=O)CNC(=O)c1ccc(C#N)cc1 | / | / | / | / | / | 2%
Oc1c(C=Nc2cccc3cccnc23)sc2ccccc12 | -6% | 10µM* | -20% | -4% | 0.38µM* | 3.3µM*
CS(=O)(=O)n1nc(OC(=O)c2cccc3ccccc23)cc1N | 5% | -1% | 27% | 7% | 17µM* | 5%
CCC(C)c1ccccc1NC(=O)COC(=O)c1ccc(C)c(NC(=O)c2ccco2)c1 (stereo not given) | 13% | -3% | -4% | 2% | 5% | -5%
CC(C)c1ccc(NC(=O)COc2ccc(F)cc2C(=O)c2cnn(-c3ccccc3)c2)cc1 | ? | -7% | ? | 0% | 9.5µM* | 16%
SMILES | SMN2 splice up | Luc counter | Rab9 prom act | NPC1 prom act | FLuc modulator | ELG1 genotoxic
O=C(COC(=O)c1ccco1)NCCNC(=O)COC(=O)c1ccco1 | / | / | 7% | -3% | 4% | 1%
c1csc(C2=NNC(=NC3CCCCC3)SC2)c1 | 13µM* | -11% | 1µM* | 1.3µM* | 4.8µM* | ?
CC(C)(C)c1ccc(C(=O)N2CCC(C(=O)NCC3CCCO3)CC2)cc1 (stereo not given) | 11µM* | 0% | ? | 28% | ? | 8%
Cc1ccc2nc(COc3ccc(Cl)cc3)cc(=O)n2c1 | 13µM* | 3% | 1.3µM* | 3.5µM* | ? | 23%
COc1ccccc1C(=O)Nc1cccc2cccnc12 | / | / | ? | 24% | 17µM* | 8%
COc1ccc(Nc2nc(C)cc(C)n2)cc1Cl | / | / | ? | ? | 19µM* | ?
Cc1ccc(N2C(S)=C(C#N)C(=O)NC2c2ccco2)cc1 (stereo not given) | 7% | 8% | 2% | -4% | ? | 9%
Cc1ccc(-c2nn(-c3ccccc3)cc2/C=C/C(=O)OCC(=O)NC2CC2)o1 | 9% | -1% | 2% | -6% | -11% | -2%
Cc1cnc(NC(=O)c2cc3ccccc3o2)s1 | 2.2µM* | -11% | ? | 1.4µM* | 0.54µM* | ?
Cc1ccc(N=Nc2ccc(O)c3ncccc23)cc1 | -91% | -7% | -2% | 13% | 3% | ?
N/C(=N\OC(=O)c1cccc2ccccc12)c1cccc([N+](=O)[O-])c1 | 13% | 0% | 15% | 12% | ? | 1%
O=C(Nc1cccnc1)c1ccc(Cl)c(Cl)c1 | / | / | 4% | -2% | ? | 10%
COc1ccc2nc(NC(=O)c3ccc(NS(=O)(=O)c4cccs4)cc3)sc2c1 | -12% | -1% | -2% | 3% | 4.8µM* | -2%
Cc1ccc(N(C)C(=O)Cn2cc(S(=O)(=O)N3CCCC3)c(S(=O)(=O)N3CCCC3)c2)cc1 | / | / | / | / | -5% | /
COc1ccccc1CNC(=O)c1cc(S(=O)(=O)N2CCCC(C)C2)cn1C (stereo not given) | / | / | / | / | 3% | /
Cc1c(C(=O)Nc2cc(F)ccc2F)sc2nc3n(c(=O)c12)CCCCC3 | / | / | 1.6µM* | 2.8µM* | -7% | 16µM*
N#C/C(=C\c1ccc(O)c(O)c1)C(=O)Nc1cccc2ncccc12 | / | / | -1% | -1% | ? | -27%
Cc1cc(C(=O)Nc2ccc3c(c2)OCCO3)c(C)o1 | 11µM* | -5% | 3.2µM* | ? | 7.6µM* | 4.6µM*
O=C(/C=C/c1ccc(F)cc1)N1CCc2ccccc2C1 | / | / | 2.5µM* | ? | 11µM* | 17%
O=C(COc1cccnc1[N+](=O)[O-])c1c[nH]c2ccccc12 | / | / | 12% | 17% | ? | 6%
CC(C)(C)OC(=O)[C@H](C1N[C@@H](C(=O)O)C(C)(C)S1)N1C(=O)c2ccccc2C1=O (stereo not given in full) | -1%[9.22 µM] | -4%[7.66 µM] | / | / | / | /
COCCNC(=O)Cn1cc(/C=N/NC(=O)c2ccc(Oc3ccc(O)cc3)cc2)c2ccccc21 | -7% | 1% | -2% | 0% | 11µM* | -7%
O=C(Nc1ccc(NC(=O)c2ccco2)c(Cl)c1)c1ccc2c(c1)OCCO2 | / | / | 4µM* | ? | 0.48µM* | 11%
